This is part of a sample that, as a whole, favours compounds with a hit. Of some 79,000 tested, about 15% had one in any assay. Calls of active or inactive are those of the source. Rule as the data show it: active = growth inhibition above about 70%; inactive = the rest.
Tests used:
[1] = NCI Yeast Anticancer Drug Screen. Data for the mec2-1 strain (AID 157); conditions: S. cerevisiae mec2-1 strain, active compounds read high
Outline: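 Each compound was tested on mec2-1 yeast, a strain altered in DNA damage repair or cell cycle control. Growth inhibition is reported relative to vehicle.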

[2] = NCI Yeast Anticancer Drug Screen. Data for the rad14 strain (AID 159);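 also: 0% = growth of vehicle-treated control cultures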; conditions: S. cerevisiae rad14 strain growth inhibition, active compounds read high
Outline: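 A mutant yeast strain defective in DNA damage repair is treated with compound; inhibition of its growth is scored against untreated, vehicle-exposed cultures.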

[3] = NCI Yeast Anticancer Drug Screen. Data for the sgs1 mgt1 strain (AID 161);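 also: 0% = growth of cultures given vehicle only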; conditions: S. cerevisiae sgs1 mgt1 strain, active compounds read high
Outline: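 Mutant yeast exposed to compound; growth scored against vehicle-only wells.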

[4] = NCI Yeast Anticancer Drug Screen. Data for the CLN2oe strain (AID 163);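 also: 0% = growth of vehicle-only control cultures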; conditions: S. cerevisiae CLN2oe strain, active compounds read high
Outline: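 First, the altered yeast strain was treated with each compound; second, its growth was measured; finally, inhibition was derived by comparison with vehicle controls.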

[5] = NCI Yeast Anticancer Drug Screen. Data for the cln2 rad14 strain (AID 165);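 also: 0% = growth equal to vehicle treated cultures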; conditions: S. cerevisiae cln2 rad14 strain, active compounds read high
Outline: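 Test compounds were added to cln2 rad14 yeast cultures; inhibition of growth was then determined by comparison with vehicle treatment.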

[6] = NCI Yeast Anticancer Drug Screen. Data for the bub3 strain (AID 167); conditions: S. cerevisiae bub3 mutant strain, active compounds read high
Outline: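 Steps: expose the mutant yeast strain to compound; grow alongside vehicle-treated cultures; measure growth; express inhibition against the vehicle cultures.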

[7] = NCI Yeast Anticancer Drug Screen. Data for the wt2 strain (AID 169);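 also: 0% = growth of vehicle-treated yeast cultures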; conditions: S. cerevisiae wt2 strain growth inhibition, active compounds read high
Outline: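 The panel's yeast strains carry defined changes in DNA repair or cell cycle genes. Each strain is grown with compound, and growth loss is scored relative to vehicle.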

[8] = NCI Yeast Anticancer Drug Screen. Data for the mlh1 strain (AID 171);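 also: 0% = growth of vehicle-treated control cultures of the same strain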; conditions: S. cerevisiae mlh1 strain growth inhibition, active compounds read high
Outline: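 Inhibition values reflect reduced yeast growth in the presence of compound, referenced to vehicle controls, using a strain chosen for its alteration in DNA repair or cell cycle control.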

[9] = NCI Yeast Anticancer Drug Screen. Data for the sgs1 strain (AID 173);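 also: 0% = growth of vehicle-only control cultures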; conditions: S. cerevisiae sgs1 mutant, active compounds read high
Outline: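 Vehicle-treated cultures served as reference for growth inhibition of a yeast strain altered in DNA damage repair or cell cycle control after compound exposure.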

[10] = NCI Yeast Anticancer Drug Screen. Data for the mlh1 rad18 strain (AID 175); conditions: S. cerevisiae mlh1 rad18 strain growth inhibition, active compounds read high
Outline: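 Inhibition values reflect reduced growth of mutant yeast versus vehicle-treated controls following compound exposure; the mutations affect DNA damage repair.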

[11] = NCI Yeast Anticancer Drug Screen. Data for the rad18 strain (AID 177); conditions: S. cerevisiae rad18 mutant growth inhibition, active compounds read high
Outline: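 Steps: expose repair-mutant yeast to compound; measure growth; express as inhibition relative to vehicle control.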

[12] = NCI Yeast Anticancer Drug Screen. Data for the rad52 strain (AID 147);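 also: 0% = growth of vehicle-treated control cultures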; conditions: S. cerevisiae rad52 mutant growth inhibition, active compounds read high
Outline: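 Inhibition of yeast growth, referenced to vehicle controls, was the measured output for a strain with defective DNA damage repair.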

[13] = NCI Yeast Anticancer Drug Screen. Data for the rad50EPP+ strain (AID 151);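 also: 0% = growth of vehicle-treated control cultures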; conditions: S. cerevisiae rad50 mutant strain, active compounds read high
Outline: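 Genetically defined yeast (rad50EPP+, DNA damage repair alteration) is grown with compound, and inhibition of growth is expressed relative to vehicle-treated controls.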

[14] = NCI Yeast Anticancer Drug Screen. Data for the rad50 strain (AID 155);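 also: 0% = growth of vehicle-only cultures of the same strain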; conditions: S. cerevisiae rad50 strain growth inhibition, active compounds read high
Outline: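 Inhibition values express reduced yeast growth in compound-treated cultures relative to vehicle-treated controls.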

[15] = at 5.0 µM (retest, dose inferred, filed as 0.5)
[16] = at 50.0 µM (retest, dose inferred, filed as 5.0)

Measured: growth inhibition

O=C(CNS(=O)(=O)Cc1ccccc1)NNc1ccccc1
inactive: [1]; at 100.0 µM 16% | [2]; at 1.2 µM 0% | [2]; at 3.7 µM 3% | [2]; at 11.0 µM 6% | [2]; at 33.0 µM 13% | [2]; at 100.0 µM 20% | [3]; [15] 28% | [3]; at 50.0 µM 63.6% | [4]; at 1.2 µM 5% | [4]; at 3.7 µM 5% | [4]; at 11.0 µM 24% | [4]; at 33.0 µM 39% | [4]; at 100.0 µM 39% | [5]; [15] 8% | [5]; [16] 33% | [5]; at 50.0 µM 60% | [6]; at 1.2 µM 1% | [6]; at 3.7 µM 0% | [6]; [15] 5% | [6]; at 11.0 µM 2% | [6]; at 33.0 µM 8% | [6]; [16] 29% | [6]; at 50.0 µM 69.3% | [6]; at 100.0 µM 10% | [7]; at 1.2 µM 1% | [7]; at 3.7 µM 2% | [7]; at 11.0 µM 11% | [7]; at 33.0 µM 30% | [7]; at 100.0 µM 38% | [8]; at 1.2 µM -4% | [8]; at 3.7 µM 0% | [8]; at 11.0 µM 5% | [8]; at 33.0 µM 16% | [8]; at 100.0 µM 24% | [9]; at 1.2 µM -1% | [9]; at 3.7 µM -1% | [9]; at 11.0 µM 8% | [9]; at 33.0 µM 36% | [9]; at 100.0 µM 54% | [10]; at 50.0 µM 40.1% | [11]; at 1.2 µM 4% | [11]; at 3.7 µM 5% | [11]; at 11.0 µM 23% | [11]; at 33.0 µM 63%
active: [3]; [16] 71% | [10]; [15] 71% | [10]; [16] 90% | [11]; at 100.0 µM 83%

CCCCCCCCCCCc1nc(N)n[nH]1
active: [12]; at 33.0 µM 87% | [12]; at 100.0 µM 96% | [13]; at 100.0 µM 70% | [14]; at 33.0 µM 92% | [14]; [16] 81% | [14]; at 50.0 µM 97.1% | [14]; at 100.0 µM 96% | [1]; at 33.0 µM 73% | [1]; [16] 87% | [1]; at 50.0 µM 96.7% | [1]; at 100.0 µM 93% | [2]; at 100.0 µM 96% | [3]; at 50.0 µM 80.6% | [4]; at 100.0 µM 82% | [5]; at 50.0 µM 75.9% | [6]; at 33.0 µM 75% | [6]; [16] 88% | [6]; at 50.0 µM 95.8% | [6]; at 100.0 µM 91% | [7]; at 33.0 µM 92% | [7]; at 100.0 µM 97% | [8]; at 33.0 µM 79% | [8]; at 100.0 µM 95% | [9]; at 33.0 µM 92% | [9]; at 100.0 µM 96% | [10]; at 50.0 µM 93% | [11]; at 100.0 µM 94%
inactive: [12]; at 1.2 µM -1% | [12]; at 3.7 µM -7% | [12]; at 11.0 µM 5% | [13]; at 1.2 µM -1% | [13]; at 3.7 µM 7% | [13]; at 11.0 µM 16% | [13]; at 33.0 µM 55% | [14]; at 1.2 µM -11% | [14]; at 3.7 µM -13% | [14]; [15] -181% | [14]; at 11.0 µM -7% | [1]; at 1.2 µM -4% | [1]; at 3.7 µM 1% | [1]; [15] -48% | [1]; at 11.0 µM 0% | [2]; at 1.2 µM 5% | [2]; at 3.7 µM 1% | [2]; at 11.0 µM 7% | [2]; at 33.0 µM 65% | [3]; [15] -66% | [3]; [16] 59% | [4]; at 1.2 µM -3% | [4]; at 3.7 µM -6% | [4]; at 11.0 µM -13% | [4]; at 33.0 µM 16% | [5]; [15] -79% | [5]; [16] 62% | [6]; at 1.2 µM 5% | [6]; at 3.7 µM -2% | [6]; [15] -79% | [6]; at 11.0 µM 4% | [7]; at 1.2 µM 5% | [7]; at 3.7 µM 6% | [7]; at 11.0 µM 24% | [8]; at 1.2 µM -10% | [8]; at 3.7 µM -6% | [8]; at 11.0 µM -3% | [9]; at 1.2 µM -5% | [9]; at 3.7 µM -13% | [9]; at 11.0 µM 21% | [10]; [15] -154% | [10]; [16] 20% | [11]; at 1.2 µM -12% | [11]; at 3.7 µM -5% | [11]; at 11.0 µM -7% | [11]; at 33.0 µM 68%

Cc1ccc(S(=O)(=O)N/N=C/C2(c3ccccc3)c3ccccc3-c3ccccc32)cc1
inactive: [12]; at 1.2 µM 41% | [12]; at 3.7 µM 45% | [13]; at 1.2 µM 11% | [13]; at 3.7 µM 2% | [13]; at 11.0 µM 17% | [13]; at 33.0 µM -8% | [13]; at 100.0 µM -37% | [14]; at 1.2 µM 4% | [14]; at 3.7 µM 36% | [14]; [15] 38% | [14]; at 50.0 µM 29.5% | [1]; at 1.2 µM 25% | [1]; at 3.7 µM 15% | [1]; [15] 22% | [1]; at 11.0 µM 27% | [1]; at 50.0 µM 7.7% | [2]; at 1.2 µM 9% | [2]; at 3.7 µM 9% | [2]; at 11.0 µM 45% | [3]; [15] 31% | [3]; at 50.0 µM 33.8% | [4]; at 1.2 µM 37% | [4]; at 3.7 µM 38% | [5]; [15] 45% | [5]; at 50.0 µM 16.1% | [6]; at 1.2 µM 19% | [6]; at 3.7 µM 9% | [6]; [15] 20% | [6]; at 11.0 µM 54% | [6]; at 50.0 µM 29.1% | [6]; at 100.0 µM 62% | [7]; at 1.2 µM -8% | [7]; at 3.7 µM 18% | [8]; at 1.2 µM 21% | [8]; at 3.7 µM 7% | [8]; at 11.0 µM 30% | [8]; at 33.0 µM 61% | [9]; at 1.2 µM 16% | [9]; at 3.7 µM 15% | [9]; at 11.0 µM 45% | [11]; at 1.2 µM 50% | [11]; at 3.7 µM 52%
active: [12]; at 11.0 µM 79% | [12]; at 33.0 µM 93% | [12]; at 100.0 µM 86% | [14]; at 11.0 µM 82% | [14]; at 33.0 µM 90% | [14]; [16] 92% | [14]; at 100.0 µM 77% | [1]; at 33.0 µM 78% | [1]; [16] 93% | [1]; at 100.0 µM 84% | [2]; at 33.0 µM 86% | [2]; at 100.0 µM 86% | [3]; [16] 93% | [4]; at 11.0 µM 80% | [4]; at 33.0 µM 91% | [4]; at 100.0 µM 76% | [5]; [16] 90% | [6]; at 33.0 µM 88% | [6]; [16] 90% | [7]; at 11.0 µM 76% | [7]; at 33.0 µM 91% | [7]; at 100.0 µM 80% | [8]; at 100.0 µM 71% | [9]; at 33.0 µM 82% | [9]; at 100.0 µM 80% | [10]; [15] 79% | [10]; [16] 91% | [10]; at 50.0 µM 70.5% | [11]; at 11.0 µM 80% | [11]; at 33.0 µM 91% | [11]; at 100.0 µM 89%

Reference: PubChem BioAssay (NCI)
